# From PubChem BioAssay (NCI)
# The panel holds about 83,000 compounds, 20% with a hit somewhere; the sample as a whole holds those more often.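 Assay: single dose, 48 h. Readout: percent growth (0 = no net growth; negative = cell death). Active: <10.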 A number with no mark means an inactive call. Activity calls are given as the source filed them.
# Tested on: EKVX NSCLC
# Experiment: NCI-60 one-dose screen, 48 h (100 = growth as untreated, 0 = no growth, -100 = all killed)
# Conditions: 10 µM unless noted
row,Structure (SMILES),growth
1,C=C(C)[C@@H]1CC[C@]2(C(N)=O)CC[C@]3(C)[C@H](CC[C@@H]4[C@@]5(C)CC[C@H](O)C(C)(C)[C@@H]5CC[C@]43C)[C@@H]12,-10.3% [100 µM] (active)
2,CCN1CCN(CC(=O)Nc2nc3ccc(NCc4ccc(Cl)cc4)cc3s2)CC1,86.3%
3,COc1cc(C)cc2oc3oc(=O)c(C(=O)c4cc5cc(Br)ccc5o4)cc3c(=O)c12,100%
4,O=S(=O)(NCCCNc1nccc(-c2c(-c3cccc(F)c3)nc3occn23)n1)c1cccc2ccccc12,47.3%
5,CC1(C)[C@@H](NOCCCN)CC[C@]2(C)[C@H]3C(=O)C=C4[C@@H]5C[C@](C)(C(=O)O)CC[C@]5(C)CC[C@@]4(C)[C@]3(C)CC[C@@H]12,-41.4% [100 µM] (active)
6,O=c1[nH]c(CN2CCN(c3cccc(Cl)c3)CC2)nc2cc(Cl)ccc12,105%
7,COc1cc2c(O)n(CCCN3CCOCC3)c3c4cnc5cccc(c(=O)c3c2cc1OC)c54,63.5%
8,CCOC(=O)c1sc2nc(-c3cc(OC)c(OC)c(OC)c3)nc(N3CCOCC3)c2c1C,39.5%
9,Cc1cc(C)c(S(=O)(=O)/N=c2/n(-c3ccccc3)nc3n2CCN3C2=NCCN2)c(C)c1,83%
10,Cc1ccc(S(=O)(=O)N/N=C2\CC3CCC2(C)C3(C)C)cc1 (configuration not stated),105%
11,N#C/C(C(=O)c1ccccc1)=C1/C(=O)Nc2ccccc21,99.4%
12,CCc1ccc(C2=C/C(=C/c3ccccc3)C(=O)N2CCc2ccc(S(N)(=O)=O)cc2)cc1,96.3%
